# Reference: publication PMC5540273 (PLoS ONE, 2017)
# What was measured:
# Conditions in all cases: concentration: 1 μM, replicates: in singlicate; n = 1
# DAPK2 = system: DAPK2
# DAPK3 = system: DAPK3
# DCAMKL1 = system: T1, DCAMKL1
# T1 construct: gene DCLK1
# DCAMKL2 = system: T2, DCAMKL2
# T2 construct: gene DCLK2
# DCAMKL3 = system: T3, DCAMKL3
# T3 construct: gene DCLK3
# DDR1 = system: DDR1
# DDR2 = system: DDR2
# DLK = system: T4, DLK
# T4 construct: gene MAP3K12
# DMPK2 = system: T5, DMPK2
# T5 construct: gene CDC42BPG
# DMPK = system: DMPK
# 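Note: KINOMEscan kinase panel screen.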
SMILES,%Inh (DAPK2) [%],%Inh (DAPK3) [%],%Inh (DCAMKL1) [%],%Inh (DCAMKL2) [%],%Inh (DCAMKL3) [%],%Inh (DDR1) [%],%Inh (DDR2) [%],%Inh (DLK) [%],%Inh (DMPK2) [%],%Inh (DMPK) [%]
CCCc1ccc(S(=O)(=O)NC2CCN(c3ccnc(Nc4ccc(F)cc4)n3)C2)cc1 (stereo not drawn) [GSK1379715],0,7,10,0,0,0,7,0,0,0
COc1cccc(-c2cc(-c3c[nH]nc3-c3ccccn3)ccn2)c1 [GW680338],22,23,13,0,0,3,37,28,6,0
Cl.c1ccc(-c2n[nH]cc2-c2ccnc(-c3ccc(CN4CCOCC4)cc3)c2)nc1 [GW776245],12,4,38,16,12,0,34,0,9,0
COc1cc2nccc(Nc3ccc(NC(=O)c4ccc(C)cc4)c(O)c3)c2cc1OC.Cl [GW440132],8,19,8,7,16,0,5,6,0,0
Cc1cccc(-c2cc(Nc3ccncc3)c3ccccc3n2)n1 [GSK223675],0,9,3,0,1,9,0,0,7,0
Cc1cccc(-c2nc(C)cc(Nc3ccncc3)n2)n1 [GSK257997],2,14,11,3,13,0,1,0,89,0
Cn1ccc2ncnc(Oc3cccc(C(=O)Nc4ccccc4)c3)c21,24,0,28,0,0,0,9,0,0,11
NC(=O)c1nnc2ccccc2c1N,10,6,9,30,0,0,11,18,0,0
COc1cccc(NC(=O)NC2CCN(c3ccnc(Nc4ccc(F)cc4)n3)C2)c1 (stereo not drawn) [GSK1379721],0,2,11,2,0,17,38,0,13,0
COC(=O)c1c(-c2ccccc2)c2cc(OC)ccc2c(=O)n1Cc1ccccc1,2,6,12,7,0,81,50,9,0,0
CN(C)CCN(C)C(=O)c1cc(-c2ccncc2)c(-c2ccc(Cl)c(O)c2)o1.Cl.Cl [SB-710397],0,33,56,9,0,34,38,34,47,0
O=C1NC(=O)C(N2CCc3ccccc32)=C1c1ccccc1Cl [SB-373598],23,4,10,0,11,12,14,0,12,26
CC1=C(C(=O)Nc2cc3cn[nH]c3cc2F)C(c2ccc(C(F)(F)F)cc2)CC(=O)N1 (stereo not drawn) [GSK429286],0,24,4,7,39,3,0,0,0,0
Cc1c(O)cccc1Nc1ccnc2ccc(C(F)(F)F)cc12.Cl [GW466413],0,0,0,0,0,16,24,43,0,0
Cc1cccc(-c2nc(Nc3cccc(C(N)=O)c3)c3ccccc3n2)n1 [GW876019],0,17,36,0,29,29,8,0,0,0
COc1cc2ncnc(Nc3ccc4nc(-c5ccccc5)[nH]c4c3)c2cc1OC.Cl [GW282450],15,13,8,0,0,0,0,7,0,0
Cc1cc(N2Cc3ccccc3C2)nc(Nc2ccc(S(=O)(=O)N3CCOCC3)cc2)n1.Cl [GSK1669917],5,100,21,0,0,0,9,2,1,0
Nc1ncnc2[nH]c(-c3ccccc3)nc12 [AH5015],0,27,11,0,13,0,13,21,0,0
